Measurements: the supplement of paper PMC10849652
Targets with a hit are over-represented here; the source holds about 7,900 in all. About 0.6% of all pairs of compound and target were hits. Values without a mark were called inactive.

Key:
Assay in all cases: log2 fold change, soluble protein after heating vs DMSO (PISA); higher = thermal stabilisation; K562 cells, 10 uM, 30 min; active = over 0.2 and 3.5 SD of the protein, either way, in both replicates (recomputed)
[1] = compound: C1=CC=C(C=C1)[C@H](COC2=CC3=C(C=C2)NC(=O)N3)NC(=O)C4=CC=CN(C4=O)CC5=CC(=C(C=C5)F)F
Summary of the method: (§1)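 Soluble protein was quantified by TMTpro 16plex LC-MS/MS after channel sums were equalised. It was obtained as the supernatant after 21,000xg for 90 min from pooled aliquots of K562 cells (2×10^6 cells/mL, 10 μM compound, 30 min) heated for 3 min across 48°C-58°C and extracted in PBS with 0.5% NP-40 at 4°C. Thermal stability values are relative to control samples and come from duplicates. They are given as log2 fold changes.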

[2] = compound: CC1=C(SC2=C1C(=N[C@H](C3=NN=C(N32)C)CC(=O)N)C4=CC=C(C=C4)Cl)C
Summary of the method: as §1

[3] = compound: CC1=C2C(=CC=C1)N=C(N(C2=O)C3=CC=CC=C3C)CN4C=NC5=C(N=CN=C54)N
Summary of the method: as §1

[4] = compound: Cc1sc2c(c1C)C(c1ccc(Cl)cc1)=N[C@@H](CC(=O)OC(C)(C)C)c1nnc(C)n1-2
Summary of the method: as §1

[5] = compound: c1ccc([C@@H]2C[C@H]2NC2CCNCC2)cc1
Summary of the method: as §1

Sequence of UniProt O95486 (O95486 whole entry, looked up): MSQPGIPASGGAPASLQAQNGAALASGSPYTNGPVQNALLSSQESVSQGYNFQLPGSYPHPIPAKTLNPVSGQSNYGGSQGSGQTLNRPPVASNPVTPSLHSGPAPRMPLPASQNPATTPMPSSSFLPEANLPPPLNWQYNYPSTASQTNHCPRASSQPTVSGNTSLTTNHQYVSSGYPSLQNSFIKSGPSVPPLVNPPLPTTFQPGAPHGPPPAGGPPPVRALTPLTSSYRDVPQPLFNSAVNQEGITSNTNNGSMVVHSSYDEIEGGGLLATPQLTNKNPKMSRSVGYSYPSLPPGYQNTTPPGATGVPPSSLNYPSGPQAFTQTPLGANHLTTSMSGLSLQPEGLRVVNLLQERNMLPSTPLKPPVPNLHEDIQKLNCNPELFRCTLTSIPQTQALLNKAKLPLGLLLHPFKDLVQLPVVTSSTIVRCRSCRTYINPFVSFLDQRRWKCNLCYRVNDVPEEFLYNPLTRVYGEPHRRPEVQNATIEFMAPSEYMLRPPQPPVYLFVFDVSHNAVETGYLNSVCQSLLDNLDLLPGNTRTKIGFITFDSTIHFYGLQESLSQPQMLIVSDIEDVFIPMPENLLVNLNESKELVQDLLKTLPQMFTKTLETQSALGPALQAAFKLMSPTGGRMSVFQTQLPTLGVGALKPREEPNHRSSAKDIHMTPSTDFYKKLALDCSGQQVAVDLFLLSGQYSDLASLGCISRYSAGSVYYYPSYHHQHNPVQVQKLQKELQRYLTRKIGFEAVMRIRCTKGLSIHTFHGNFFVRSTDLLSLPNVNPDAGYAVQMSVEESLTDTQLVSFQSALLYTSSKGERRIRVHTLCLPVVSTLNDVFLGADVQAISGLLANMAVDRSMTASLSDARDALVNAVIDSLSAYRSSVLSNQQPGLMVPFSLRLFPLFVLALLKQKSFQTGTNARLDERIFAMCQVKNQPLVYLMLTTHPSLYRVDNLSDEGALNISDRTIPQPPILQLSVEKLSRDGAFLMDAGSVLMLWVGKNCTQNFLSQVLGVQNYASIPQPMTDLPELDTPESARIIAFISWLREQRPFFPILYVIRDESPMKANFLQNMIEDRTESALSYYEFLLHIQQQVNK
Sequence of UniProt Q7L4I2 (Q7L4I2 whole entry, looked up): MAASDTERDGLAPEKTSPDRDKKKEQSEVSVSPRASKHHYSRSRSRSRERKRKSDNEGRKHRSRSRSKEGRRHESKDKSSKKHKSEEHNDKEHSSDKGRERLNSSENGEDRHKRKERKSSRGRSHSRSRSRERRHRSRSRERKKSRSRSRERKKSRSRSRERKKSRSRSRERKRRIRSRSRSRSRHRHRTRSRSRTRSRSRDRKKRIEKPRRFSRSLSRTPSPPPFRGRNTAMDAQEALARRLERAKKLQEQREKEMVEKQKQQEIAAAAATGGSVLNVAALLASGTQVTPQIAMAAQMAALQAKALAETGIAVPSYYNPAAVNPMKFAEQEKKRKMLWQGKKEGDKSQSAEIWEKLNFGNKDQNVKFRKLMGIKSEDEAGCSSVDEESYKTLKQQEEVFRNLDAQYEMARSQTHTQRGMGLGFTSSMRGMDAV
Sequence of UniProt Q99590 (Q99590 whole entry, looked up): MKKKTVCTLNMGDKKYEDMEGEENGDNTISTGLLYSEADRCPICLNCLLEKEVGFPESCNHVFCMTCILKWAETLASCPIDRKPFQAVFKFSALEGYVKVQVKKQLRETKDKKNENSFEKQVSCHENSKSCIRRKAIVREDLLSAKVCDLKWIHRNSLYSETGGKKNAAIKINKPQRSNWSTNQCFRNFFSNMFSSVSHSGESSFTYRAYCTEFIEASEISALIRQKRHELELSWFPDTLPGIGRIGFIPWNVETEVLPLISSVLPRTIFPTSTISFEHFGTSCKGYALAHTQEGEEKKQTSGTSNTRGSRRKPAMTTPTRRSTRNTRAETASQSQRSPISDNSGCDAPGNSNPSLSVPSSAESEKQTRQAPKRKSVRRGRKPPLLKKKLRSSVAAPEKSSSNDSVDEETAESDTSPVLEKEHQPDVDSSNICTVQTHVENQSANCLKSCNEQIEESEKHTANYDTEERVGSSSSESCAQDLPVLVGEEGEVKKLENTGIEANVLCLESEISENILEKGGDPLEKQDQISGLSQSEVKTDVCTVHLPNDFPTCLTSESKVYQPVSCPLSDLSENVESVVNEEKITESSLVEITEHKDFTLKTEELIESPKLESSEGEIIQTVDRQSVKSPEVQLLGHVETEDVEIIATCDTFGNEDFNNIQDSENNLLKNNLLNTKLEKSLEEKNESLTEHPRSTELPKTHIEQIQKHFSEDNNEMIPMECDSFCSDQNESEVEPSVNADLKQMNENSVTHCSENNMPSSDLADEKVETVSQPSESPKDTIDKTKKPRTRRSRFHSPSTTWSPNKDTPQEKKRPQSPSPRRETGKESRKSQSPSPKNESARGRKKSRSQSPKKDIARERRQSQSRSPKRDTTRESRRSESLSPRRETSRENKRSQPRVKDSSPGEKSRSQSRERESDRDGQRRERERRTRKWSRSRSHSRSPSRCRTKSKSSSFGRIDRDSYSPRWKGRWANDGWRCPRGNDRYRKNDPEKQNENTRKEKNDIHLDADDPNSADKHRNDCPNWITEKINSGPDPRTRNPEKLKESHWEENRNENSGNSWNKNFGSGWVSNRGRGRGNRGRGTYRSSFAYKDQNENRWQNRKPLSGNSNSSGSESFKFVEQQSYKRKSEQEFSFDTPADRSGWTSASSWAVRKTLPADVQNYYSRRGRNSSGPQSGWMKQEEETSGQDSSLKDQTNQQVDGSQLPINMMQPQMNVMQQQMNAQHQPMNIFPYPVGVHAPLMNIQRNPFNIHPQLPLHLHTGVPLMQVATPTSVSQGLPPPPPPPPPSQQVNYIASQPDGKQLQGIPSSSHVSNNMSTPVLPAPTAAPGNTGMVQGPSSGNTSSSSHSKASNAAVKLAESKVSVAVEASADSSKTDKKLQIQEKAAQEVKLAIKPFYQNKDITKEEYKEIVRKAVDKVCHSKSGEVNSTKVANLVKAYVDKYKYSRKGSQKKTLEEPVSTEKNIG
Sequence of UniProt Q9H082 (Q9H082 whole entry, looked up): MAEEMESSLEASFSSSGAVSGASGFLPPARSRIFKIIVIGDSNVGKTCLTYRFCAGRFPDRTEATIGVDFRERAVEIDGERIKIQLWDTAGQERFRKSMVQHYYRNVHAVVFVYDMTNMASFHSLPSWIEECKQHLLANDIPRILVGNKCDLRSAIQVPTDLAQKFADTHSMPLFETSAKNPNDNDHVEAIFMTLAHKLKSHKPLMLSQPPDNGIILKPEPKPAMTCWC
Sequence of UniProt Q96ER3 (Q96ER3 whole entry, looked up): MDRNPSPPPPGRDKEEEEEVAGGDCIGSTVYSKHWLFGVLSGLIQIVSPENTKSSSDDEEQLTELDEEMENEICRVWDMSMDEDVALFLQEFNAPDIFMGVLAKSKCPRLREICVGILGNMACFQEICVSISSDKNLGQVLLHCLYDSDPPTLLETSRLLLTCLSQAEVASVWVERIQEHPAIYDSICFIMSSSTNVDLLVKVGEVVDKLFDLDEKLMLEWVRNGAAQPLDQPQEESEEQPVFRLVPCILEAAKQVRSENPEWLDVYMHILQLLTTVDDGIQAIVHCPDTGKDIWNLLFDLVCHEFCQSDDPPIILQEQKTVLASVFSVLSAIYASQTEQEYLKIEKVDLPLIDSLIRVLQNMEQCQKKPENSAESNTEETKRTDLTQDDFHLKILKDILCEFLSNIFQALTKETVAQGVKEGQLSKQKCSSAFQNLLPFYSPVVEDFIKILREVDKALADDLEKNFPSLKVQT
Sequence of UniProt Q99961 (Q99961 whole entry, looked up): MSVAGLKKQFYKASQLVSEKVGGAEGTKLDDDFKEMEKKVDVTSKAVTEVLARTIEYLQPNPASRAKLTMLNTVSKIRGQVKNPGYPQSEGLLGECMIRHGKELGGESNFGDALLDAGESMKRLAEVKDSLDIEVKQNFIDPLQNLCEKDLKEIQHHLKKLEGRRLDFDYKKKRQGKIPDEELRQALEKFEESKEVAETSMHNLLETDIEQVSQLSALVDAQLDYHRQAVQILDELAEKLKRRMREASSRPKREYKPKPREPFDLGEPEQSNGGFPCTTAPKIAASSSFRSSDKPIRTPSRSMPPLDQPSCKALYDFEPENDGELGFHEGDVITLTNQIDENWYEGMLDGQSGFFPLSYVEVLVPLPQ

With RAC1 (UniProt P63000) the log2 fold change [1] was -0.046, the log2 fold change [2] was 0.017 and the log2 fold change [3] was -0.111. The log2 fold change [4] was -0.098 and the log2 fold change [5] was 0.033.
Target SH3GL1 (UniProt Q99961) has a log2 fold change [1] of -0.073, a log2 fold change [2] of 0 and a log2 fold change [3] of 0.118. The log2 fold change [4] was 0.002 and the log2 fold change [5] was -0.049.
RCOR3 isoform 3 (UniProt Q9P2K3) showed a log2 fold change [1] of -0.139, a log2 fold change [2] of 0.087 and a log2 fold change [3] of 0.111. For the same target, the log2 fold change [4] was -0.06 and the log2 fold change [5] was 1.27 (active).
SCAF11 (UniProt Q99590) showed a log2 fold change [1] of -0.104, a log2 fold change [2] of -0.098 and a log2 fold change [3] of 0.021. It also gave a log2 fold change [4] of 0.064 and a log2 fold change [5] of 0.016.
RPS3A (UniProt P61247) was tested, and the log2 fold change [1] was 0.053, the log2 fold change [2] was -0.162 and the log2 fold change [3] was -0.139. For the same target, the log2 fold change [4] was 0.099 and the log2 fold change [5] was 0.
RSRC2 (UniProt Q7L4I2) showed a log2 fold change [1] of 0.034, a log2 fold change [2] of 0 and a log2 fold change [3] of -0.045. The log2 fold change [4] was 0.022 and the log2 fold change [5] was 0.085.
In the case of RAB33B (UniProt Q9H082), the log2 fold change [1] is reported as 0.003, the log2 fold change [2] is reported as -0.028 and the log2 fold change [3] is reported as 0.116. It also gave a log2 fold change [4] of -0.016 and a log2 fold change [5] of 0.069.
SAAL1 (UniProt Q96ER3) showed a log2 fold change [1] of -0.054, a log2 fold change [2] of 0.03 and a log2 fold change [3] of 0.046. The log2 fold change [4] was 0.109 and the log2 fold change [5] was -0.043.
Work on SEC24A (UniProt O95486) yielded a log2 fold change [1] of -0.022, a log2 fold change [2] of 0.02 and a log2 fold change [3] of 0.014. The log2 fold change [4] was -0.027 and the log2 fold change [5] was -0.021.
